The target in test [1] is Retinoic acid receptor alpha (Homo sapiens) (UniProt P10276). As to the kind of experiment: ATG_DR5_RAR_CIS: Attagene CIS-FACTORIAL HepG2 Assay for human Retinoic Acid Receptor Alpha (RARE), DR5 submotif (AID 2282934; active = hit-call score of the fitted dose curve at least 0.9, where 1 is the maximum; inactive = score below 0.9;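 for AC50: reporter responds to endogenous RAR alpha beta and gamma in HepG2 not RARA alone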). The note with it: HepG2 Attagene cis-factorial RARE DR5 reporter, mRNA; actives raise or lower the signal. Summed up:
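Read-out: DR5-driven reporter transcript measured by RT-PCR, 6-FAM primer extension, HpaI digest and capillary electrophoresis. Human HepG2 liver cells carry transiently transfected cis-element reporter constructs; dosing lasts 24 h. Gain or loss of signal fitted against DMSO baseline.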

Test [2] in a line: ATG_FoxO_CIS: Attagene CIS-FACTORIAL HepG2 Assay for human Forkhead box O (FoxO) (AID 2282943; active = hit-call score of the fitted dose curve at least 0.9, where 1 is the maximum; inactive = score below 0.9). The note with it: HepG2 Attagene cis-reporter, FoxO element, mRNA; actives raise or lower the signal. Summed up: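 Read-out: fluorescence of 6-FAM-labelled reporter cDNA fragments resolved by capillary electrophoresis. Transiently transfected HepG2 cells were dosed for 24 h; activity fitted in both directions relative to DMSO controls.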

Test [3] can be described thus: ATG_SREBP_CIS: Attagene CIS-FACTORIAL HepG2 Assay for human Sterol Regulatory Element Binding (SREBP) (AID 2282962; active = hit-call score of the fitted dose curve at least 0.9, where 1 is the maximum; inactive = score below 0.9). The conditions noted are these: HepG2 Attagene cis-factorial SREBP reporter, mRNA; actives raise or lower the signal. Summed up: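 Readout: fluorescent reporter-transcript peaks resolved by capillary electrophoresis after RT-PCR. Cells were human HepG2 carrying transfected cis-promoter reporter constructs, dosed for 24 h. Gain or loss of signal was fitted against DMSO controls.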

Test [4] is described as follows: ATG_M_32_TRANS: Attagene TRANS-FACTORIAL HepG2 Assay for M32 Transcription Factor (Internal Marker) (AID 2282984).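 Note: transcript level of a background control reporter unit measured by RT-PCR and capillary electrophoresis.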 The conditions noted are these: HepG2 Attagene TRANS M32 internal marker reporter. The procedure, abridged: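 Read-out: fluorescent reporter cDNA fragments resolved by capillary electrophoresis after RT-PCR of total RNA. Transfected HepG2 cells were exposed to chemical for 24 h. Activity scored in the positive direction relative to DMSO.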

The nature of test [5]: ATG_NFI_CIS: Attagene CIS-FACTORIAL HepG2 Assay for human Nuclear Factor I (NFI) (AID 2282989; active = hit-call score of the fitted dose curve at least 0.9, where 1 is the maximum; inactive = score below 0.9). The conditions noted are these: HepG2 cis-regulatory reporter, NFI response element transcription; actives raise or lower the signal. The procedure, abridged:
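Reporter transcripts were measured by RT-PCR with fluorescent primer extension and capillary electrophoresis 24 h post-treatment. HepG2 cells carried transiently transfected cis-regulated reporter constructs reporting endogenous factor activity; gain or loss fitted against DMSO baseline.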

The target in test [6] is human Peroxisome Proliferator-activated Receptor alpha (PPARa), PPARA (gene 5465) (UniProt Q07869). The experiment in a line: ATG_PPARa_TRANS: Attagene TRANS-FACTORIAL HepG2 Assay for human Peroxisome Proliferator-activated Receptor alpha (PPARa) (AID 2283001).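 For AC50: potency for gain of reporter signal over DMSO so agonist or activator.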 The procedure, abridged:
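Transient HepG2 transfection, GAL4-UAS reporters, NR-Gal4 chimeras; 24 h compound exposure. Readout: reporter transcripts by RT-PCR, 6-FAM primer extension, HpaI digest, capillary electrophoresis. Positive direction vs DMSO baseline.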

Test [7] is described as follows: TOX21_p53_BLA_p2_viability: Viability Assessment in the Tox21 HCT-116 p53 Agonism Beta-lactamase Assay, Phase 2 (AID 2283591).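 Note: compound exposure lasted 16 h at 37 °C; actives lower the ATP signal meaning cytotoxicity.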 The procedure, abridged:
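HCT116 p53-bla cells, 4000/well, dosed after 5 h plating (217-fold dilution of DMSO stocks) and incubated 16 h at 37C. Viability taken as cellular ATP by CellTiter-Glo luminescence after 30 min RT; signal loss marks cytotoxicity.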

Test [8] has as its target Cellular tumor antigen p53 (Homo sapiens) (UniProt P04637). As to the kind of experiment: TOX21_p53_BLA_p2_ratio: Tox21 HCT-116 p53 Agonism Beta-lactamase Assay, Ratio, Phase 2 (AID 2283592). Summed up:
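DMSO-normalized, positive-direction endpoint derived from the 460 nm/530 nm FRET ratio in HCT116 p53 beta-lactamase reporter cells exposed 16 h at 37C and loaded with CCF4-AM for 2 h.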

Test [9] in a line: TOX21_p53_BLA_p3_viability: Viability Assessment in the Tox21 HCT-116 p53 Agonism Beta-lactamase Assay, Phase 3 (AID 2283593).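 Note: cells exposed to compound for 16 h before reading.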 The procedure, abridged:
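HCT116 cells, 4000/well, dosed 5 h after plating by pin transfer (217-fold dilution from DMSO stock) and incubated 16 h at 37C, 5% CO2. Viability read as ATP luminescence with CellTiter-Glo after 30 min at room temperature.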

The target in test [10] is Cellular tumor antigen p53 (Homo sapiens) (UniProt P04637). The experiment in a line: TOX21_p53_BLA_p3_ratio: Tox21 HCT-116 p53 Agonism Beta-lactamase Assay, Ratio, Phase 3 (AID 2283596). The procedure, abridged: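 Cells were seeded at 4000/well, rested 5 h at 37C, then dosed with DMSO compound solutions (217-fold dilution) for 16 h. CCF4-AM substrate was loaded for 2 h at room temperature, and the 460/530 nm emission ratio was fitted for gain of signal versus DMSO.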

Test [11] has the same target. The experiment in a line: TOX21_p53_BLA_p5_ratio: Tox21 HCT-116 p53 Agonism Beta-lactamase Assay, Ratio, Phase 5 (AID 2283599). Summed up: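 HCT-116 p53-bla cells (4000/well) plated 5 h, dosed with compound (217-fold DMSO dilution) for 16 h at 37 C; CCF4-AM substrate 2 h at room temperature. Activity is the 460/530 nm emission ratio (405 nm excitation), fitted in gain-of-signal direction versus DMSO.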

A short description of test [12]: TOX21_p53_BLA_p5_viability: Viability Assessment in the Tox21 HCT-116 p53 Agonism Beta-lactamase Assay, Phase 5 (AID 2283600). The procedure, abridged: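 Here cell health was gauged by ATP levels in wells holding 4000 cells, each treated 16 h with DMSO-delivered compounds at 217-fold dilution; reduced luminescence marked toxicity.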
Test [13] concerns the target Cellular tumor antigen p53 (Homo sapiens) (UniProt P04637). The experiment in a line: TOX21_p53_BLA_p4_ratio: Tox21 HCT-116 p53 Agonism Beta-lactamase Assay, Ratio, Phase 4 (AID 2283601). The procedure, abridged: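 HCT-116 p53 beta-lactamase reporter cells (4000/well) preincubated 5 h, then compound (217-fold dilution of DMSO stock) for 16 h at 37C. CCF4-AM substrate added 2 h at room temperature; 460/530 nm emission ratio fitted upward versus DMSO.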

For test [14], the target named is Hepatocyte nuclear factor 3-beta (Homo sapiens) (UniProt Q9Y261). As to the kind of experiment: ATG_FoxA2_CIS: Attagene CIS-FACTORIAL HepG2 Assay for human Forkhead box A2 (FOXA2) (AID 2282942; active = hit-call score of the fitted dose curve at least 0.9, where 1 is the maximum; inactive = score below 0.9). The conditions noted are these: HepG2 cis-reporter transcription factor activity, 24 h; actives raise or lower the signal. The procedure, abridged: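 Endogenous transcription factor activity was read in HepG2 cells carrying transiently transfected cis-promoter reporter units. After 24 h dosing, reporter mRNA was quantified by RT-PCR and capillary electrophoresis, and values fitted bidirectionally versus DMSO.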

A short description of test [15]: ATG_GRE_CIS: Attagene CIS-FACTORIAL HepG2 Assay for human Glucocorticoid Response Elements (GRE) (AID 2282947; active = hit-call score of the fitted dose curve at least 0.9, where 1 is the maximum; inactive = score below 0.9). The conditions noted are these: HepG2 GRE cis-reporter, Attagene multiplex mRNA; actives raise or lower the signal. The procedure, abridged:
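Read-out: fluorescent reporter-transcript fragments separated by capillary electrophoresis after RT-PCR. Transiently transfected HepG2 cells carrying cis-element-driven reporter units were dosed for 24 h; gain or loss of signal fitted against DMSO control.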

Test [16] can be described thus: ATG_PBREM_CIS: Attagene CIS-FACTORIAL HepG2 Assay for human Phenobarbital-responsive Enhancer Module (PBREM) (AID 2282955; active = hit-call score of the fitted dose curve at least 0.9, where 1 is the maximum; inactive = score below 0.9). The conditions noted are these: HepG2 PBREM cis-reporter, Attagene multiplexed transcription; actives raise or lower the signal. Summed up:
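Fluorescence of labelled reporter cDNA fragments, resolved by capillary electrophoresis, gives mRNA induction in transfected HepG2 cells treated for 24 h; DMSO serves as negative control and baseline.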

Test [17] addresses Hepatocyte nuclear factor 4-alpha (Homo sapiens) (UniProt P41235). The experiment in a line: ATG_HNF4a_TRANS: Attagene TRANS-FACTORIAL HepG2 Assay for human Hepatocyte Nuclear Factor 4 alpha (HNF4a) (AID 2282982). The note with it: HepG2 HNF4a transactivation reporter, mRNA readout. Summed up:
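Transient MRTU transfection of HepG2, 24 h dosing. Readout: reporter mRNA via RT-PCR + capillary electrophoresis, fluorescence; activity fit upward relative to DMSO control.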

A short description of test [18]: ATG_NF_kB_CIS: Attagene CIS-FACTORIAL HepG2 Assay for human Nuclear Factor Kappa B (NF-kB) (AID 2282991; active = hit-call score of the fitted dose curve at least 0.9, where 1 is the maximum; inactive = score below 0.9). The conditions noted are these: HepG2 Attagene cis-factorial NF-kB reporter mRNA; actives raise or lower the signal. The procedure, abridged:
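Endogenous transcription factor activity in HepG2 was captured via cis-regulated reporter constructs; after 24 h dosing, reporter mRNA was reverse-transcribed, amplified, fluorescently labelled and sized by capillary electrophoresis, with activity fitted bidirectionally relative to DMSO.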

Test [19] in a line: ATG_RORE_CIS: Attagene CIS-FACTORIAL HepG2 Assay for human RAR-related Orphan Receptor Element (RORE) (AID 2282959; active = hit-call score of the fitted dose curve at least 0.9, where 1 is the maximum; inactive = score below 0.9). The note with it: HepG2 Attagene cis-factorial RORE reporter, mRNA; actives raise or lower the signal. The procedure, abridged:
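Cells were HepG2 carrying transfected cis-regulated reporter constructs, dosed for 24 hours. Total RNA was reverse-transcribed and reporter cDNA amplified, fluorescently labeled and sized by capillary electrophoresis. Activity was fitted bidirectionally relative to DMSO.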

Test [20] addresses human Retinoid X Receptor beta (RXRb), RXRB (gene 6257) (UniProt P28702). The experiment in a line: ATG_RXRb_TRANS: Attagene TRANS-FACTORIAL HepG2 Assay for human Retinoid X Receptor beta (RXRb) (AID 2283013). The procedure, abridged:
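After a 24 h incubation with test chemical, transfected HepG2 cells carrying NR-Gal4 fusions and GAL4-UAS reporter transcription units yield RNA whose reporter cDNA is FAM-labelled, HpaI-cut and sized by capillary electrophoresis; increases over DMSO are scored.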

For five molecules, outcome and AC50 results are on record in PubChem BioAssay (EPA / NIEHS).

Values joined by “and” are separate entries in the source; they are usually repeats but may differ in a detail not shown here. Equal values may be shown once. Inconclusive results are not listed. More than one record can exist for a structure, and the calls need not agree. Active and inactive are the calls of the source. Rule for the calls, unless noted: active = hit-call score of the fitted dose curve at least 0.9, where 1 is the maximum; inconclusive = response in the unintended direction; inactive = score below 0.9.

Retinoic acid receptor alpha (Homo sapiens), sequence (P10276 whole entry, looked up): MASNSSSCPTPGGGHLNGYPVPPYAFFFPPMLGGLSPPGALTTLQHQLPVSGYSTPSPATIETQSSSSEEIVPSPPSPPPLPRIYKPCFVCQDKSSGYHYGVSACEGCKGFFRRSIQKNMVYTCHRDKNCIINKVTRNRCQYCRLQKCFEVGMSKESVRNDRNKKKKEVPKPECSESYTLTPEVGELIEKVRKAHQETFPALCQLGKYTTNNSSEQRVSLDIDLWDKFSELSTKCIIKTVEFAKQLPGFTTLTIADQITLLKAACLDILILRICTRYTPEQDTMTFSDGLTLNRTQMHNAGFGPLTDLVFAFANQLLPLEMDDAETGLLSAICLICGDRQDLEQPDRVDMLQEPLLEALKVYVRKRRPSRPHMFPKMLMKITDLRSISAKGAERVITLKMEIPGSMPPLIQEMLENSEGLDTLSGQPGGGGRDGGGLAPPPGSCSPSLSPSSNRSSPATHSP
human Peroxisome Proliferator-activated Receptor alpha (PPARa), PPARA (gene 5465), sequence (Q07869 whole entry, looked up, the tested form may be a part): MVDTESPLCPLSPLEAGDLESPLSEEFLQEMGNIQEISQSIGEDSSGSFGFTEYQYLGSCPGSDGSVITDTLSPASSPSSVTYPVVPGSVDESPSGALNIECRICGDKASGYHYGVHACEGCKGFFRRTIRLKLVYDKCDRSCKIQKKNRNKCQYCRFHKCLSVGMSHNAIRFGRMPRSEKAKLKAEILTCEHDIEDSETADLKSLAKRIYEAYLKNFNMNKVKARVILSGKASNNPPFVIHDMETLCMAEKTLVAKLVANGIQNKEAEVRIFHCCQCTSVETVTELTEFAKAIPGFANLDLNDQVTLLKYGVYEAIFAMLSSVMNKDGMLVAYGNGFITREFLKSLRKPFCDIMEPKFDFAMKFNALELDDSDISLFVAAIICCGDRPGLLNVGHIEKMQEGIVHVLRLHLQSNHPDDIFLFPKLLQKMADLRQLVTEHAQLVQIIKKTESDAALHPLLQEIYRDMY
Hepatocyte nuclear factor 4-alpha (Homo sapiens), sequence (P41235 whole entry, looked up): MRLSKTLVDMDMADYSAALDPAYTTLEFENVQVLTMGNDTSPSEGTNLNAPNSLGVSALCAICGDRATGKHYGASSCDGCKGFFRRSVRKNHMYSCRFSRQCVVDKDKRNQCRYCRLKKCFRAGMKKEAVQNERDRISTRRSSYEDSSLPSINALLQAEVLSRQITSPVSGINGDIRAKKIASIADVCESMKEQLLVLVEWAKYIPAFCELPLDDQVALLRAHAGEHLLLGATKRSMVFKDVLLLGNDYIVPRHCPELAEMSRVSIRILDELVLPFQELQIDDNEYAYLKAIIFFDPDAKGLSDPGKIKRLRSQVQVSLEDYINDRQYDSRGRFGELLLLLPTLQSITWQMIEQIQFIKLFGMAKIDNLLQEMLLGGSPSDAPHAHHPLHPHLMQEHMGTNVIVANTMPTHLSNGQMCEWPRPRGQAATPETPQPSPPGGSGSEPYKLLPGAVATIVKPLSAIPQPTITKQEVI
Cellular tumor antigen p53 (Homo sapiens), sequence (P04637 whole entry, looked up): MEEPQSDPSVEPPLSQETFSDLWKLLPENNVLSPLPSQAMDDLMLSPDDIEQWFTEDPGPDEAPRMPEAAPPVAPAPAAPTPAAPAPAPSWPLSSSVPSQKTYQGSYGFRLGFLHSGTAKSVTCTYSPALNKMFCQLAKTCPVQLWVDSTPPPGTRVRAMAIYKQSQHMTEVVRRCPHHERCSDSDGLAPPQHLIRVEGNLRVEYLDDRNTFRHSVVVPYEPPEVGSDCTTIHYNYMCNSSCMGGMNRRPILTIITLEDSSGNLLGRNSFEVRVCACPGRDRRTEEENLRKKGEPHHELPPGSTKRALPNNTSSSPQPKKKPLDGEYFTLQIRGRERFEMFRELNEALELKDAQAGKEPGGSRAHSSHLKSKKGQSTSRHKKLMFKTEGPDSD
Hepatocyte nuclear factor 3-beta (Homo sapiens), sequence (Q9Y261 whole entry, looked up): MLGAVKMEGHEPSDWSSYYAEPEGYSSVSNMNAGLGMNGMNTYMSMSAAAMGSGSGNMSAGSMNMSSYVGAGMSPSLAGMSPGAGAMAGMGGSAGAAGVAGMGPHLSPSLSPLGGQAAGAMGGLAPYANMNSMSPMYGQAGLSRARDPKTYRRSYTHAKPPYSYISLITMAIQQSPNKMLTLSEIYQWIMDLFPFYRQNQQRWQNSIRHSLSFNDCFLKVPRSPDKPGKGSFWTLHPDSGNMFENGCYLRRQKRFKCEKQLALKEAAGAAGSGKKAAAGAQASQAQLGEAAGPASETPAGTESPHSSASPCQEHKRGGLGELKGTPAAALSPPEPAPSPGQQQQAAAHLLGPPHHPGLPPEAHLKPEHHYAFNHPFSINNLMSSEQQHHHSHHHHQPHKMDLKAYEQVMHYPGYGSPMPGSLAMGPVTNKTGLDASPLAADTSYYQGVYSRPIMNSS
human Retinoid X Receptor beta (RXRb), RXRB (gene 6257), sequence (P28702 whole entry, looked up, the tested form may be a part): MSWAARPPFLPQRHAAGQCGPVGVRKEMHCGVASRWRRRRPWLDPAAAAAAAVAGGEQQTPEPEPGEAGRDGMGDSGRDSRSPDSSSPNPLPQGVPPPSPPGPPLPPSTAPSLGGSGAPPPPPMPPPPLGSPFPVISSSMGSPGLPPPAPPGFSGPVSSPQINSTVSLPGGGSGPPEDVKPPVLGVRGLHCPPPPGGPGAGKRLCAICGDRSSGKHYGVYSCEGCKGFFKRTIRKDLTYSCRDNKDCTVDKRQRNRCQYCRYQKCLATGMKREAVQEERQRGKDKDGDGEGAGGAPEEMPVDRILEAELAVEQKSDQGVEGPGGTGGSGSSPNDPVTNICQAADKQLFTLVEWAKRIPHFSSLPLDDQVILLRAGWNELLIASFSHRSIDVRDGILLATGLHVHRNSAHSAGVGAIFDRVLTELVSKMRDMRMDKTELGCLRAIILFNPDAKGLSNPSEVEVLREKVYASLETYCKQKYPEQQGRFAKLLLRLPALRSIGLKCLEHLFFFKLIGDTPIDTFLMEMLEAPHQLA

As to `OCCOCCOCCOCCOCCO`, the molecule was called inactive in test [1], in test [2], in test [3], in test [4], in test [5] and in test [6]. The result in [7], in [8], in test [9], in test [10], in test [11] and in test [12] was inactive. Besides, the result in test [13] was inactive.

Take `Cc1cc2nc3c(=O)[nH]c(=O)nc-3n(C[C@H](O)[C@H](O)[C@H](O)CO)c2cc1C`: the molecule was classed as inactive in [1], in test [14], in test [15], in test [16], in test [3] and in test [17]. Moreover, the result in test [5], in [18], in [6], in test [7], in [8] and in [9] was inactive. Also, the outcome in test [10], in test [12] and in [13] was inactive.

In the case of `CCOC(=O)CC(=O)OCC`, the call in test [1], in test [14], in test [15], in test [19], in test [17] and in [5] was inactive. In addition, the molecule was classed as inactive in test [6], in test [7], in test [8], in test [9], in [10] and in test [11]. Moreover, the outcome in test [12] and in test [13] was inactive.

As for `Cc1cc(O)cc(C)c1Cl`, the AC50 (usually the midpoint of the concentration-response curve, whichever way the signal moves) in test [1] is 79.6 µM (active); in test [20], 48.8 µM (active). Besides, the molecule was classed as inactive in [14], in test [2], in [15], in test [4], in [5] and in test [18]. Further, in test [6], the molecule was classed as inactive.

Regarding `CCCc1c(OCCCCc2nn[nH]n2)ccc(C(C)=O)c1O`, the molecule was called inactive in test [2], in test [15], in test [16], in test [17], in test [4] and in [18]. For the same molecule, the call in test [7], in test [9], in test [10], in test [11], in [12] and in test [13] was inactive. For the same molecule, the AC50 in test [19] was 33.2 µM (active); in test [3] it was 37.4 µM (active); in test [6], 27.7 µM (active); in test [20] it was 20.4 µM (active); in test [8], 73.1 µM (active) and 19.2 µM (active); in test [10] it was 30.1 µM (active). Besides, the AC50 in test [11] was 26.6 µM (active); in test [13], 25.2 µM (active).
